Experiment [1] in a line: cAMP Responsive Elements (CRE) small molecule antagonists, cell-based qHTS assay: qHTS cell viability counter screen (AID 2060913). Further: nearly all actives have a fitted effect of over 40% in size. Conditions: CRE-bla HEK293T viability, CellTiter-Glo luminescence, 5 h; series mostly up to 92.4 µM. Put shortly: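 Cytotoxicity counter screen multiplexed with the CRE-bla antagonist read: HEK293T cells in DMEM with dialyzed FBS and 25 mM HEPES were treated 3 hrs under 0.25 uM final NKH477, then viability measured by CellTiter-Glo luminescence.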

Experiment [2] can be described thus: cAMP Responsive Elements (CRE) small molecule agonists, cell-based qHTS assay: qHTS cell viability counter screen (AID 2060914).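 Further: viability read after 3 h of compound exposure; nearly all actives have a fitted effect of over 50% in size.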 Conditions: CRE-bla HEK293T viability, CellTiter-Glo luminescence, 5 h; series mostly up to 92.4 µM. Summed up: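 CRE-bla HEK 293T cells, plated 18 h at 37 °C, were exposed to compounds for 3 h at 37 °C/5% CO2. Viability was then measured in the same wells by CellTiter-Glo luminescence after 30 min at room temperature.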
(In qHTS, concentration-response curves come from the screen itself.)

Drawing on PubChem BioAssay (Tox21), this text covers Potency for three molecules.

Results filed as inconclusive are left out. Entries that show only a call come without a potency. Activity calls are given as the source filed them. The call rests on the fitted dose curve; in most records, active means well fitted cell-killing curve with a large enough effect in the repeat runs; inconclusive means weak or mixed curves, or effect the other way; inactive means flat fitted curve, though single readings scatter.

As to `OCC(CO)N[C@H]1C[C@](O)(CO)[C@@H](O)[C@H](O)[C@H]1O`, the Potency result in experiment [1] and in experiment [2] was “inactive” in each case.
With `Nc1ccc2c3c(cccc13)-c1ccccc1-2`, the Potency entry in experiment [1] and in experiment [2] was “inactive” in each case.
As to `COc1ccc2cc1Oc1cc3c(cc1OC)CC[N+](C)(C)[C@H]3Cc1ccc(cc1)Oc1c(OC)c(OC)cc3c1[C@@H](C2)[N+](C)(C)CC3`, the Potency entry in experiment [1] and in experiment [2] was “inactive” in each case.
